# Test results: the supplement of paper PMC8975748
# ± gives the standard deviation of the averaged measurements.
# How the values were obtained:
# [1] = tested on: Saccharomyces cerevisiae BY4741 SeMeCo community; assay: mean cell size (pixel area) (pixels); higher = larger cells; conditions: 10 µM; 24 h; SM minimal medium
# Procedure, shortened: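 Mean cell pixel area per well was measured in a four-plasmid fluorescent community of Saccharomyces cerevisiae BY4741, where every plasmid complements one auxotrophy and carries a fluorescent marker. Cells from an overnight preculture at OD600 = 1.0 were diluted to OD600 = 0.3 and dispensed at 70 µl into 384-well plates acoustically predosed with drug to a final 10 µM in SM medium. Incubation lasted 24 h, followed by paraformaldehyde fixation, automated confocal imaging and analysis in Harmony. Reported figures are averaged over 3 replicates. Same SeMeCo high-content imaging drug screen: Selleck FDA-approved drugs at 10 µM, 24 h in SM medium, 384-well plates, 3 replicates.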
# [2] = tested on: Saccharomyces cerevisiae BY4741 SeMeCo community; assay: z-score of prototroph abundance vs DMSO median; higher = larger share of this subpopulation than in DMSO controls; conditions: 10 µM; 24 h; SM minimal medium; subpopulation (auxotrophy): Prototroph
# Procedure, shortened: (§1)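 Scoring was based on each subpopulation's abundance, expressed as a z-score against the vehicle-well median. A Saccharomyces cerevisiae BY4741 community with four plasmids, each restoring one auxotrophy and encoding a distinct fluorescent protein, was pre-grown overnight to OD600 1.0, diluted to 0.3, and added at 70 µl to 384-well plates acoustically predosed with library drugs (10 µM final). It then grew 24 h in minimal SM medium before paraformaldehyde fixation and automated confocal microscopy, with single-auxotroph fluorescent strains setting thresholds and autofluorescence correction.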
# [3] = tested on: Saccharomyces cerevisiae BY4741 SeMeCo community; assay: z-score of subpopulation abundance vs DMSO median, subpopulation auxotrophic for M; higher = larger share of this subpopulation than in DMSO controls; conditions: 10 µM; 24 h; SM minimal medium; subpopulation (auxotrophy): M
# Procedure, shortened: as §1
# [4] = tested on: Saccharomyces cerevisiae BY4741 SeMeCo community; assay: z-score of subpopulation abundance vs DMSO median, subpopulation auxotrophic for L; higher = larger share of this subpopulation than in DMSO controls; conditions: 10 µM; 24 h; SM minimal medium; subpopulation (auxotrophy): L
# Procedure, shortened: as §1
# [5] = tested on: Saccharomyces cerevisiae BY4741 SeMeCo community; assay: z-score of subpopulation abundance vs DMSO median, subpopulation auxotrophic for U; higher = larger share of this subpopulation than in DMSO controls; conditions: 10 µM; 24 h; SM minimal medium; subpopulation (auxotrophy): U
# Procedure, shortened: as §1
# [6] = tested on: Saccharomyces cerevisiae BY4741 SeMeCo community; assay: z-score of subpopulation abundance vs DMSO median, subpopulation auxotrophic for H; higher = larger share of this subpopulation than in DMSO controls; conditions: 10 µM; 24 h; SM minimal medium; subpopulation (auxotrophy): H
# Procedure, shortened: as §1
# [7] = tested on: Saccharomyces cerevisiae BY4741 SeMeCo community; assay: z-score of subpopulation abundance vs DMSO median, subpopulation auxotrophic for LU; higher = larger share of this subpopulation than in DMSO controls; conditions: 10 µM; 24 h; SM minimal medium; subpopulation (auxotrophy): LU
# Procedure, shortened: as §1
# [8] = tested on: Saccharomyces cerevisiae BY4741 SeMeCo community; assay: z-score of subpopulation abundance vs DMSO median, subpopulation auxotrophic for LM; higher = larger share of this subpopulation than in DMSO controls; conditions: 10 µM; 24 h; SM minimal medium; subpopulation (auxotrophy): LM
# Procedure, shortened: as §1
# [9] = tested on: Saccharomyces cerevisiae BY4741 SeMeCo community; assay: z-score of subpopulation abundance vs DMSO median, subpopulation auxotrophic for HM; higher = larger share of this subpopulation than in DMSO controls; conditions: 10 µM; 24 h; SM minimal medium; subpopulation (auxotrophy): HM
# Procedure, shortened: as §1
# [10] = tested on: Saccharomyces cerevisiae BY4741 SeMeCo community; assay: z-score of subpopulation abundance vs DMSO median, subpopulation auxotrophic for HU; higher = larger share of this subpopulation than in DMSO controls; conditions: 10 µM; 24 h; SM minimal medium; subpopulation (auxotrophy): HU
# Procedure, shortened: as §1
# [11] = tested on: Saccharomyces cerevisiae BY4741 SeMeCo community; assay: z-score of subpopulation abundance vs DMSO median, subpopulation auxotrophic for UM; higher = larger share of this subpopulation than in DMSO controls; conditions: 10 µM; 24 h; SM minimal medium; subpopulation (auxotrophy): UM
# Procedure, shortened: as §1
# [12] = tested on: Saccharomyces cerevisiae BY4741 SeMeCo community; assay: z-score of subpopulation abundance vs DMSO median, subpopulation auxotrophic for HL; higher = larger share of this subpopulation than in DMSO controls; conditions: 10 µM; 24 h; SM minimal medium; subpopulation (auxotrophy): HL
# Procedure, shortened: as §1
# [13] = tested on: Saccharomyces cerevisiae BY4741 SeMeCo community; assay: z-score of subpopulation abundance vs DMSO median, subpopulation auxotrophic for HLU; higher = larger share of this subpopulation than in DMSO controls; conditions: 10 µM; 24 h; SM minimal medium; subpopulation (auxotrophy): HLU
# Procedure, shortened: as §1
# [14] = tested on: Saccharomyces cerevisiae BY4741 SeMeCo community; assay: z-score of subpopulation abundance vs DMSO median, subpopulation auxotrophic for HUM; higher = larger share of this subpopulation than in DMSO controls; conditions: 10 µM; 24 h; SM minimal medium; subpopulation (auxotrophy): HUM
# Procedure, shortened: as §1
# [15] = tested on: Saccharomyces cerevisiae BY4741 SeMeCo community; assay: z-score of subpopulation abundance vs DMSO median, subpopulation auxotrophic for LUM; higher = larger share of this subpopulation than in DMSO controls; conditions: 10 µM; 24 h; SM minimal medium; subpopulation (auxotrophy): LUM
# Procedure, shortened: as §1
# [16] = tested on: Saccharomyces cerevisiae BY4741 SeMeCo community; assay: z-score of subpopulation abundance vs DMSO median, subpopulation auxotrophic for HLUM; higher = larger share of this subpopulation than in DMSO controls; conditions: 10 µM; 24 h; SM minimal medium; subpopulation (auxotrophy): HLUM
# Procedure, shortened: as §1
SMILES,mean cell size [1],z-score of prototroph abundance [2],z-score of subpopulation abundance [3],z-score of subpopulation abundance [4],z-score of subpopulation abundance [5],z-score of subpopulation abundance [6],z-score of subpopulation abundance [7],z-score of subpopulation abundance [8],z-score of subpopulation abundance [9],z-score of subpopulation abundance [10],z-score of subpopulation abundance [11],z-score of subpopulation abundance [12],z-score of subpopulation abundance [13],z-score of subpopulation abundance [14],z-score of subpopulation abundance [15],z-score of subpopulation abundance [16]
COc1ccc2c3c1O[C@H]1C[C@@H](O)C=C[C@@]31CCN(C)C2 [Galanthamine],12.47 ± 0.052,-1.09,1.21,0.78,-0.51,0.83,0.29,0.45,1.76,0.48,0.1,0.83,1.67,1.27,,
Nc1nc(/C(=C/CC(=O)O)C(=O)N[C@@H]2C(=O)N3C(C(=O)O)=CCS[C@H]23)cs1 [Ceftibuten dihydrate],12.6 ± 0.21,0.52,0.21,0.22,-0.28,-0.33,-0.12,,-0.56,-0.31,-0.49,-0.1,-0.13,-1.27,0.4,0.51
Cc1ncc([N+](=O)[O-])n1C [Dimetridazole],12.5 ± 0.19,0.38,-0.26,-1.34,-0.07,0.05,-0.31,-0.99,,,-0.37,-0.32,-0.59,0.28,,0.31
CSc1nc2cc(Cl)c(Oc3cccc(Cl)c3Cl)cc2[nH]1 [Triclabendazole],13.1 ± 0.54,,-9.19,-0.07,-0.92,5.63,0.92,-2.65,-3.03,,-5.17,3.65,2.64,-1.46,1.09,4.69
Cc1c(-c2ccc(O)cc2)n(Cc2ccc(OCCN3CCCCCC3)cc2)c2ccc(O)cc12 [Bazedoxifene Acetate],12.6 ± 0.073,-0.23,0.99,-0.2,-0.25,,0.06,-0.35,0.8,-1.12,0.36,-0.12,0.21,-0.26,,-0.3
COCCOC(=O)C1=C(C)NC(C)=C(C(=O)OC/C=C/c2ccccc2)C1c1cccc([N+](=O)[O-])c1 (centres undefined) [Cilnidipine],12.3 ± 0.24,-0.13,-1.14,0.77,-0.53,1.28,0.17,0.12,0.7,0.24,-0.33,0.94,1.34,0.37,-0.1,-0.48
CC[C@@]1(O)C(=O)OCc2c1cc1n(c2=O)Cc2cc3cc(O)ccc3nc2-1 [Hydroxy Camptothecine],12.5 ± 0.14,1.27,3.88,2.31,-5.21,3.18,-3.85,,3.39,-4.32,-4.43,2.22,-1.2,-1.9,-1.35,0.8
COCCCOc1ccnc(C[S+]([O-])c2nc3ccccc3[nH]2)c1C (centres undefined) [Rebeprazole sodium],12.5 ± 0.13,-0.38,0.58,-0.68,0.15,-0.76,-0.77,0.03,0.23,,,-0.55,1.09,0.36,,0.04
